# High-throughput results (PubChem BioAssay)
# An excerpt weighted towards active compounds, which were near 2.9% of everything screened.
# DRD3 agonist = qHTS of D3 Dopamine Receptor Agonist: qHTS; D(3) dopamine receptor (Homo sapiens), P35462; D3R DiscoveRx beta-arrestin cells, luminescence, 90 min; max activation, %; 410,000 compounds, 0.58% hits; AID 652048, 2013; in the data active means max activation above about 30%
#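 Agonist mode: compounds and dopamine controls were applied to plated cells for 90 min at 37 degrees C after an overnight attachment at 1500 cells/well. Luminescent read-out followed 30 - 60 minutes at room temperature with DiscoveRx detection reagent.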
# TSHR antag = Antagonists of the Thyroid Stimulating Hormone Receptor: HTS campaign; Thyrotropin receptor (Homo sapiens), P16473; AID 504810, 2011; activity change, negative = inhibition, % at 11.5 µM; TSHR-expressing cells, TSH-stimulated cAMP HTRF, 2 h; active compounds read low; 330,000 compounds, 0.2% hits;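 active means activity change below a set negative limit, meaning inhibition stronger than a set level, cut at about -70% in these data; inconclusive means activity change between two set negative limits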
#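 TSHR-expressing cells were treated with compounds, then stimulated with TSH at EC80 (4nM final) for 2 hours at 37 deg C. Cellular cAMP was measured by HTRF competition between lysate cAMP and cAMP-d2 for a cryptate-labelled anti-cAMP antibody.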
# D3 antag = qHTS of D3 Dopamine Receptor Antagonist: qHTS. D(3) dopamine receptor (Homo sapiens), P35462. 360,000 compounds, 2.5% hits. D3R cells, DiscoveRx beta-arrestin luminescence, antagonist mode; active compounds read low. max response, negative = inhibition, %. AID 652054, 2013; in the data active means max response below about -50%; inconclusive means no clear call, values can overlap the other calls
#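 Cells expressing the human receptor were seeded at 1500 cells/well, incubated overnight at 37 degrees C in 5% CO2, then exposed to library compounds with dopamine controls for 90 minutes at 37 degrees C before luminescent detection.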
# B2AR arrestin = qHTS assay of beta-arrestin-biased ligands of beta2-adrenergic receptor. Potency, µM (series often up to 46.1 µM), actives largely listed as activators. Beta-2 adrenergic receptor (Homo sapiens), P07550. AID 492947, 2010. 330,000 compounds, 0.02% hits. beta-arrestin recruitment to beta2AR, cell-based reporter; active means well fitted activation curve with a large enough effect; inconclusive means small, poorly fitted or top-dose-only effect; further: nearly all actives have a fitted effect of over 65% in size
# Target sequence (P07550 whole entry, looked up): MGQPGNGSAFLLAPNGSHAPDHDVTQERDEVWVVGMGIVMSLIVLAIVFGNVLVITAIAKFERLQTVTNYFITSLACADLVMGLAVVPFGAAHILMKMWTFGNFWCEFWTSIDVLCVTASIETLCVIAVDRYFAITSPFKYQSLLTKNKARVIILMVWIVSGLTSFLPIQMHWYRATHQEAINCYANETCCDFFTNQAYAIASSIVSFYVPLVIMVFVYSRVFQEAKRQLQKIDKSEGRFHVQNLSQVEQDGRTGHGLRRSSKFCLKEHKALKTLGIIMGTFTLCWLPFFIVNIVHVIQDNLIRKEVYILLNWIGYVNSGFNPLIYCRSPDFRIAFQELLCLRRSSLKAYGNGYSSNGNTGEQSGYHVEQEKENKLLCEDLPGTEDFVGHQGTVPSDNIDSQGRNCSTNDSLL
# Numbers stand for hits; . = inactive; ? = inconclusive; / = not tested or not shown; ! = not active in a repeat.
SMILES,DRD3 agonist,TSHR antag,D3 antag,B2AR arrestin
COC(=O)c1cc2ccc(OC)cc2c2cc(OC)c(OC)cc12,80.4,.,.,.
CCCCN(CC)CCNC(=O)c1cc2c(-c3ccc(Cl)cc3)nn(C)c2s1,.,.,-61.6,.
CCCN1CCN(C(=O)Cn2nc(C)n3c(cc4c(OC)cccc43)c2=O)CC1,45,/,.,/
Cc1ccc(-n2ncc3c(N4CCCCC4)ncnc32)cc1,.,/,/,/
COC(=O)Cc1c(C)nc2nc(NCc3ccc(Br)cc3)[nH]n2c1=O,.,/,/,/
CCOC(=O)/C=C/S(=O)(=O)c1ccc(NC(C)=O)cc1,.,.,-76,.
COc1cc(NC(=O)c2nn(C)c3c2COc2ccccc2-3)cc(OC)c1OC,.,/,/,/
C[C@@H](CO)NC(=O)[C@H]1O[C@@H](n2ccc(=O)[nH]c2=O)[C@H](O)[C@@H]1O,.,/,.,/
O=C(Nc1nc2cc3c(cc2s1)OCCO3)c1cccc(N2C(=O)CCC2=O)c1,.,.,.,.
Cc1ccc2[nH]c(CSc3nnc(NC(=O)COc4ccccc4C)s3)cc(=O)c2c1,.,/,/,/
COc1ccc(-c2noc(CSc3nnc(-c4ccncc4)n3-c3ccc(C)c(C)c3)n2)cc1,.,/,/,/
O=C(NNC(=S)Nc1ccccc1)c1cccc(Br)c1,.,.,.,.
COc1ccc(-c2noc(CSc3nnc(-c4ccncc4)n3-c3cccc(C)c3)n2)cc1OC,.,/,/,/
COc1ccc(CNC(=O)c2[nH]c(C(F)(F)F)nc2-c2ccccc2)cc1,.,/,.,/
COC(=O)c1cc(Cl)c(NC(=O)c2cc(OC)c(OC)c(OC)c2)cc1OC,41,.,.,.
O=C1CCCN1CCCNCC(=O)N1c2ccccc2Sc2ccccc21,.,.,-53.3,.
CCCc1nc2ccc(C)cn2c1Cc1ccccc1OC,.,/,.,/
O=C(COc1ccccc1Cl)N(Cc1ccco1)Cc1ccco1,.,/,/,/
CC(C)C[C@@H](CSc1ccc(Br)cc1)N1CCN(CC(C)C)CCC1=O,.,.,-50.3,.
O=C(Nc1ccc(-c2nc3cc(Cl)ccc3c(=O)o2)cc1)c1ccco1,.,.,.,.
CCCCCn1c(=O)[nH]c2cc(C(=O)NC(C)CC)ccc2c1=O (stereo not given),.,/,/,/
COc1ccc(CNC/C=C/c2ccccc2)cc1,.,.,-80,.
Cc1cccc(Nc2nnc(SC/C(O)=C(\C#N)c3nc4ccccc4[nH]3)s2)c1C,33.1,.,.,.
C/C(=C\c1ccccc1)CN1CCN(c2cccc(Cl)c2)CC1,.,.,-137,.
CN(C)CCCN(C(=O)c1cccs1)c1nc(-c2ccccc2)cs1,.,.,-52.6,.
SMILES,DRD3 agonist,TSHR antag,D3 antag,B2AR arrestin
CN1C(=O)[C@@H]2[C@H](C1=O)[C@@H]1C(=O)Nc3ccccc3C(=O)N1[C@@H]2c1ccc(F)cc1,.,.,.,.
COc1ccc(OCC(O)CN2CCCCCC2)cc1 (stereo not given),.,.,-53.7,.
CCCCC(=O)Nc1ccc(C(=O)NCCc2ccccc2)cc1,.,.,-62,.
COc1cc(OC)c(NC(=O)c2c(C)oc3ncn(C)c(=O)c23)cc1Cl,.,/,/,/
Cc1ccc(C)c(N2CCN(CCCNC(=O)Cn3cc4c(n3)CCCCC4)CC2)c1,.,.,-96,.
CC(=O)c1ccc(OCC(O)CN2CC(C)OC(C)C2)cc1 (stereo not given),.,.,-55.0,.
CCCN(CCC)C(=O)Cn1c(SCc2cccc(F)c2)nc2cccnc21,.,/,/,/
CCc1ccccc1NC(=O)c1ccc2c(SCC(=O)O)c3c(nc2c1)CCC3,.,/,/,/
CCOc1cc(C2c3c(oc4ccc(F)cc4c3=O)C(=O)N2Cc2ccco2)ccc1O (stereo not given),.,/,/,/
